Screens from PubChem.
Anaer choline gr: growth inhibitors of anaerobic choline-fed gram-negatives, minimal medium, absorbance. calls only. hit rate 0.2% among 55,000. Gram-negative bacterium anaerobic choline minimal medium; stronger effect = lower value; call rule not given here
Active calls of the source: *. Many of the other results were omitted from the sample, so hits are more common in it than they were.

What do the screens show for `O=C(Nc1ccc(Br)cc1F)c1cccn(Cc2ccc(F)cc2)c1=O`?
Anaer choline gr: inactive

How did Fc1ccc(C(OCCN2CCN(CCCc3ccccc3)CC2)c2ccc(F)cc2)cc1 do in these assays?
Anaer choline gr: inactive

What do the screens show for `Cn1cc(C2=CCN(CC(=O)NCCC3=CCCCC3)CC2)cn1`?
Anaer choline gr: inactive

What do the screens show for `Cc1nc2nc(-c3ccc(C(C)(C)C)cc3)nn2c(C)c1CC(=O)N1CCN(C)CC1`?
Anaer choline gr: inactive

How did O=C1C[C@@H]2OCC=C3CN4CC[C@]56c7ccccc7N1[C@H]5[C@H]2[C@H]3C[C@H]46 do in these assays?
Anaer choline gr: active

Results for CCCCCCCCCCCCCCCCOC[C@@H](COP(=O)([O-])OCC[N+](C)(C)C)OC(C)=O ?
Anaer choline gr: active

How did CS(=O)(=O)c1ccc(N2C=C(C#N)S(=O)(=O)c3ccccc32)cc1 do in these assays?
Anaer choline gr: inactive

What do the screens show for `CN1[C@@H]2CC[C@H]1CC(OC1c3ccccc3CCc3ccccc31)C2` (stereo partly specified)?
Anaer choline gr: inactive

How did CCCCCCCCCCCCCCCCOC[C@H](COP(=O)([O-])OCC[N+](C)(C)C)OC(C)=O do in these assays?
Anaer choline gr: inactive

What do the screens show for `O=C(Nc1nccs1)c1cccn(Cc2ccccc2F)c1=O`?
Anaer choline gr: inactive
